# TDP1 cell CPT: growth inhibition of DT40 Tdp1-/-;hTDP1 cells with camptothecin (screen for TDP1 inhibitors); chicken DT40 Tdp1-/-;hTDP1 cells + 20 nM CPT, ATP luminescence, 48 h; Potency, µM (titrated, usually from 46.2 µM), actives largely listed as inhibitors; 12% of 420,000 active; AID 686979; further: nearly all actives have a fitted effect of over 55% in size
#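 Chicken DT40 Tdp1-/- cells stably complemented with human TDP1 were seeded at 400 cells/well in medium containing 20 nM camptothecin, exposed to pin-transferred compounds, and grown at 37 °C for at least 48 hr. Viability was read as ATP luminescence.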
# HT1080 IDH1KD tx: kills HT-1080 cells with IDH1 knockdown. HT-1080 IDH1 knockdown viability, ATP luminescence, 48 h. Potency, µM (doses to about 46.1 µM), hits mostly cytotoxic. 2% of 360,000 active
#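 Luminescent ATP read-out (CellTiter-Glo, 10 min at room temperature) after 48 h compound exposure at 37 °C gave viability of IDH1-knockdown HT-1080 cells. Activity was normalised to DMSO and cell-free wells, then fitted as concentration-response curves.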
# DT40 TDP1 no CPT: qHTS for Inhibitors of human tyrosyl-DNA phosphodiesterase 1 (TDP1): qHTS in cells in absence of CPT; DT40 Tdp1-/- hTDP1 cells, no CPT, ATP luminescence, 48 h; 15% of 420,000 active; Potency, µM (series often up to 46.2 µM), actives largely listed as inhibitors; further: nearly all actives have a fitted effect of over 55% in size
#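 A cellular qHTS used chicken DT40 cells lacking endogenous Tdp1 but carrying stably transfected human TDP1. Compounds were applied without camptothecin, and cell growth kinetics were judged by ATP-dependent luminescence after ≥48 hr.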
# IL1B secr inh: blocks inflammasome-driven IL-1 beta release. activity change, % at 57.5 µM. THP-1 LPS/ATP IL-1B secretion, AlphaLISA, 16 h; active compounds read low. 4.7% of 360,000 active; in the data active means activity change below about -50%; inconclusive means mostly about -30% to -49%
#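 Secreted IL-1B measured by AlphaLISA bead assay after 16 h compound exposure of THP-1 cells; compounds (final up to 57.5 uM) added 1 h before LPS (250 ng/mL) and ATP (1.25 mM) stimulation; lower signal means less secretion.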
# HT1080-NT tox: kills 2HG-producing HT-1080-NT fibrosarcoma cells; HT-1080-NT fibrosarcoma viability, CellTiter-Glo ATP luminescence, 48 h; Potency, µM (doses to about 46.1 µM), usual class: cytotoxic; 1.6% of 360,000 active;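 further: NT is the 2HG producing partner of a matched IDH1 knockdown line; nearly all actives have a fitted effect of over 55% in size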
#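 Fibrosarcoma NT cells, 750 per well in 5% FBS RPMI, were exposed to compound for 48 hours. Viability: CellTiter-Glo luminescence.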
# Numbers stand for hits; 0 = inactive; ? = inconclusive; - = no result given; ! = repeats disagree. This is a sample that favours compounds with a hit; in the whole collection about 19% have one here. Unless noted, the call rests on the fitted dose curve; in most records, active means well fitted curve in the direction sought with a large enough effect; inconclusive means small, poorly fitted or top-dose-only effect, or another doubt; inactive means no such curve, though single readings can be large; an effect the other way counts as inactive or inconclusive.
SMILES,TDP1 cell CPT,HT1080 IDH1KD tx,DT40 TDP1 no CPT,IL1B secr inh,HT1080-NT tox
CC(C)CC(COCc1ccc(C(F)(F)F)cc1)N1CCN(C(=O)c2ccc(C(F)(F)F)cc2)CCC1=O (stereo unspecified),?,?,?,-54,?
COc1cc(NC(=O)c2ccc(S(=O)(=O)N(C)c3ccccc3)cc2)cc(OC)c1,?,0,16µM,0,0
Cc1onc(-c2ccccc2)c1C(=O)OCC(=O)Nc1ccc2c(c1)OCO2,0,0,0,0,0
COc1ccc(NC(=O)N(C)C[C@H]2Oc3ccc(NC(=O)NC4CCCCC4)cc3C(=O)N([C@H](C)CO)C[C@@H]2C)cc1,0,0,0,0,0
CCc1ccc(OCc2ccccc2C(=O)Nc2ccc3nc(C)cc(N)c3c2)cc1,5.01µM,-,3.16µM,-,-
CCOC(=O)c1c(C)[nH]c(C(=O)COC(=O)CNC(=O)C2CCCCC2)c1C,0,0,0,0,0
CCC(=O)Nc1nc2ccccc2n1Cc1ccc(C)cc1,12µM,0,10µM,0,?
c1cncc(CNc2ncncc2-c2ccc3c(c2)OCO3)c1,6.5µM,-,10µM,-,-
O=C(Nc1ccc2c(c1)OCO2)c1cccc(F)c1,0,0,0,0,0
CCc1cc2c(=O)n(-c3ccc(C)cc3)cnc2s1,0,0,0,0,0
Cc1cn([C@H]2C[C@H](O)[C@@H](CCC(=O)NCc3ccccc3)O2)c(=O)[nH]c1=O,0,0,0,0,0
COc1ccccc1N(CC(=O)NCCSCc1ccc(C)cc1)S(=O)(=O)c1ccccc1,?,0,?,0,0
Cc1cc(-c2ccc(C(C)C)c(S(=O)(=O)N3CCOc4ccccc43)c2)on1,?,0,18µM,0,0
O=C(CN1C(=O)c2ccccc2C1=O)Nc1ccccc1C(=O)NC1CCCCCC1,0,0,0,0,0
COc1ccc(Br)cc1Cn1nnc(C(=O)Nc2ccc(C)cc2C)c1N,0,-,?,-,-
Cc1c(N2CCCC2)cc2c(c1NC(=O)c1ccccc1Cl)C(C)(C)CC2(C)C,?,0,15µM,0,0
Cc1cc(C(=O)CN2C(=O)C(=O)N(Cc3ccccc3)C2=O)c(C)n1CC1COc2ccccc2O1 (stereo unspecified),0,0,18µM,0,0
COc1cc(=O)[nH]c(SC(C)C(=O)Nc2ccc3ccccc3c2)n1 (stereo unspecified),0,0,0,0,0
O=C(NCCCSc1ccccc1)c1cc(Br)ccc1O,?,18µM,?,0,?
COc1ccc(CNC(=O)C2(CC3CC(c4ccccc4)=NO3)CCN(C(=O)Cc3ccc(F)cc3)CC2)cc1 (stereo unspecified),?,0,?,?,0
Cc1ccnc(NS(=O)(=O)c2ccc(NC(=O)c3cc(=O)c4ccccc4o3)cc2)n1,0,0,0,0,0
Cc1cc(C(=O)N2CCC2(C)C(=O)NS(=O)(=O)c2cccc(OC(F)F)c2)nn1C (stereo unspecified),0,0,0,0,0
Cc1nn(CC(C)C(=O)N2CCN(S(=O)(=O)c3ccc(Cl)cc3)CC2)c(C)c1C (stereo unspecified),0,0,0,0,0
COc1ccc(NC(=S)NCCc2c[nH]c3ccccc23)cc1,?,0,?,0,0
CCCCCn1c(N2CCC(Cc3ccccc3)CC2)nc2c1c(=O)[nH]c(=O)n2C,7.31µM,?,?,-86.7,20.6µM
Cc1ccc(-n2ncc3c(NC4CCCCCC4)ncnc32)cc1,13µM,-,18µM,-,-
O=C(Nc1nnc(C2=COCCO2)o1)c1ccc(Cl)cc1,16µM,0,?,0,0
CCN(CC)C(=O)Nc1ccc(OCC(O)CNC(C)(C)C)c(C(C)=O)c1 (stereo unspecified),0,-,0,-,-
Cc1ccc(C)c(-c2nc3ccc(N)cc3[nH]2)c1,23µM,0,15µM,0,0

# Compound activity: PubChem BioAssay, National Center for Advancing Translational Sciences (NCATS)
